In PubChem BioAssay (NCI):
Compounds without any hit were thinned out: in the full panel of roughly 83,000, 20% have a hit.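 How to read the values: 0–100, growth inhibition (40 = 60% inhibited); 0, no net growth; -100 to 0, cell death (-40 = 40% of starting cells died; -100 = all dead).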 Unmarked numbers belong to inactive results. The source made the active and inactive calls. Rule for the calls: active = growth percent below 10; inactive = the rest.

Legend:
Test in all cases: NCI-60 one-dose screen, 48 h (100 = growth as untreated, 0 = no growth, -100 = all killed)
Conditions in all cases: 10 µM unless noted
T-47D breast = tested on: T-47D breast
BT-549 breast = tested on: BT-549 breast
MDA-MB-435 melanoma = tested on: MDA-MB-435 melanoma
SW-620 colon = tested on: SW-620 colon
MCF7 breast = tested on: MCF7 breast
HCT-116 colon = tested on: HCT-116 colon
HCC-2998 colon = tested on: HCC-2998 colon
KM12 colon = tested on: KM12 colon

Cc1nc2ccccc2c(/C=C/c2ccccc2)c1C(=O)/C=C/c1ccccc1
growth (T-47D breast): 15.6%
growth (BT-549 breast): 40.6%
growth (MDA-MB-435 melanoma): -17.2% (active)
growth (SW-620 colon): -65.6% (active)
growth (MCF7 breast): 17%
growth (HCT-116 colon): -43% (active)
growth (HCC-2998 colon): 31.6%
growth (KM12 colon): 11.6%

Cc1ccc(/C=C/C(=O)c2cccc(OCCCOc3cccc(C(=O)/C=C/c4ccc(C)cc4)c3)c2)cc1
growth (T-47D breast): 58.4%
growth (BT-549 breast): 79.7%
growth (MDA-MB-435 melanoma): 89.3%
growth (SW-620 colon): 68.1%
growth (MCF7 breast): 2.54% (active)
growth (HCT-116 colon): 18.3%
growth (HCC-2998 colon): 66.3%
growth (KM12 colon): 78.8%

O=C(Cc1cccc(OC(F)(F)F)c1)Nc1ccc(CCCCc2nnc(NC(=O)Cc3ccccn3)s2)nn1
growth (T-47D breast): 30.3%
growth (BT-549 breast): 48.7%
growth (MDA-MB-435 melanoma): 85.1%
growth (SW-620 colon): 100%
growth (MCF7 breast): 79.7%
growth (HCT-116 colon): 40%
growth (HCC-2998 colon): 91%
growth (KM12 colon): 69.4%

COc1cc(OC)c(/C=C/C(=O)c2c(O)cc(OC)c(C3CCN(C)CC3)c2OC)c(OC)c1
growth (T-47D breast): -74.5% (active)
growth (BT-549 breast): -6.55% (active)
growth (MDA-MB-435 melanoma): -87.9% (active)
growth (SW-620 colon): -83.8% (active)
growth (MCF7 breast): -86.1% (active)
growth (HCT-116 colon): -100% (active)
growth (HCC-2998 colon): -94.5% (active)
growth (KM12 colon): -62% (active)

[2H]C([2H])([2H])Oc1ccc(F)cc1/C=C/C(=O)/C=C(O)/C=C/c1cc(F)ccc1OC([2H])([2H])[2H]
growth (T-47D breast): 73.5%
growth (BT-549 breast): 93.3%
growth (MDA-MB-435 melanoma): 84.5%
growth (SW-620 colon): 102%
growth (MCF7 breast): 70%
growth (HCT-116 colon): 83.9%
growth (HCC-2998 colon): 105%
growth (KM12 colon): 98.4%

CCOC(=O)/C=C1\S/C(=N\Nc2cc(=O)[nH]c3ccccc23)N(c2ccccc2)C1=O
growth (T-47D breast): 94.6%
growth (BT-549 breast): 98.4%
growth (MDA-MB-435 melanoma): 106%
growth (SW-620 colon): 101%
growth (MCF7 breast): 91.5%
growth (HCT-116 colon): 98.5%
growth (HCC-2998 colon): 110%
growth (KM12 colon): 101%

N#Cc1c(-c2ccccc2)nc(SCC(O)CN2CCOCC2)nc1N1CCOCC1 (stereo unspecified)
growth (T-47D breast): 26%
growth (BT-549 breast): 29.5%
growth (MDA-MB-435 melanoma): 53%
growth (SW-620 colon): 78.6%
growth (MCF7 breast): 4.99% (active)
growth (HCT-116 colon): 57.5%
growth (HCC-2998 colon): 72.9%
growth (KM12 colon): 69.1%

CCOC(=O)c1cc(C(=O)c2cc(OC)c(OC)c(OC)c2)n2ccccc12
growth (T-47D breast): 47.5%
growth (BT-549 breast): 40%
growth (MDA-MB-435 melanoma): -41.8% (active)
growth (SW-620 colon): 29.8%
growth (MCF7 breast): 23.7%
growth (HCT-116 colon): 18.9%
growth (HCC-2998 colon): 39.4%
growth (KM12 colon): 25.2%

O=P(O)(O)OCC1OC(n2cnc3c(NCc4ccco4)ncnc32)C(O)C1O (stereo unspecified)
growth (T-47D breast): 42.5%
growth (BT-549 breast): -12.3% (active)
growth (MDA-MB-435 melanoma): 16.2%
growth (SW-620 colon): 14.8%
growth (MCF7 breast): 0.586% (active)
growth (HCT-116 colon): -31.1% (active)
growth (HCC-2998 colon): 0.214% (active)
growth (KM12 colon): 44.1%

COc1ccc(C(=O)N2c3ccccc3Sc3ccccc32)c(C(F)(F)F)c1
growth (T-47D breast): 52.3%
growth (BT-549 breast): 10.7%
growth (MDA-MB-435 melanoma): -25% (active)
growth (SW-620 colon): 24.7%
growth (MCF7 breast): 17%
growth (HCT-116 colon): 6.57% (active)
growth (HCC-2998 colon): 26%
growth (KM12 colon): 18%

O=C1/C(=C\c2ccccn2)c2ccccc2N1c1c(Cl)cccc1Cl
growth (T-47D breast): 4.47% (active)
growth (BT-549 breast): -17.7% (active)
growth (MDA-MB-435 melanoma): -5.05% (active)
growth (SW-620 colon): -56.9% (active)
growth (MCF7 breast): 2.29% (active)
growth (HCT-116 colon): -94.4% (active)
growth (HCC-2998 colon): -82.1% (active)
growth (KM12 colon): -2.11% (active)

Fc1cccc(-c2ccc3c(c2)C2(CCNCC2)CN3)c1
growth (T-47D breast): 78.9%
growth (BT-549 breast): 93.1%
growth (MDA-MB-435 melanoma): 108%
growth (SW-620 colon): 106%
growth (MCF7 breast): 92.5%
growth (HCT-116 colon): 94.3%
growth (HCC-2998 colon): 99.4%
growth (KM12 colon): 102%

C/C(=N\O)c1ccc(NC(=O)CSc2nnc(-c3cc(-c4ccc(S(N)(=O)=O)cc4)nc4ccccc34)n2-c2ccccc2)cc1
growth (T-47D breast): 36.6%
growth (BT-549 breast): 67.9%
growth (MDA-MB-435 melanoma): 69.5%
growth (SW-620 colon): 74.7%
growth (MCF7 breast): 44.6%
growth (HCT-116 colon): 53.2%
growth (HCC-2998 colon): 87.5%
growth (KM12 colon): 65%

CCN1CCN(CC(=O)Nc2ccc(-c3cn4c(n3)sc3cc(Oc5ccnc(C(=O)NC)c5)ccc34)cc2)CC1
growth (T-47D breast): 32.8%
growth (BT-549 breast): 57.2%
growth (MDA-MB-435 melanoma): 10.1%
growth (SW-620 colon): 8.44% (active)
growth (MCF7 breast): 80.2%
growth (HCT-116 colon): 1.48% (active)
growth (HCC-2998 colon): 117%
growth (KM12 colon): 75.6%

CC1CCN(C(=S)SCC(=O)NC(=O)c2ccccc2)CC1
growth (T-47D breast): 84.7%
growth (BT-549 breast): 106%
growth (MDA-MB-435 melanoma): 106%
growth (SW-620 colon): 105%
growth (MCF7 breast): 95.7%
growth (HCT-116 colon): 109%
growth (HCC-2998 colon): 115%
growth (KM12 colon): 97%

CN1CCN(CCOc2ccc(-c3cnc4c(-c5cccc(F)c5F)cnn4c3)cc2)CC1
growth (T-47D breast): 85.4%
growth (BT-549 breast): 50.4%
growth (MDA-MB-435 melanoma): -66.1% (active)
growth (SW-620 colon): -68.9% (active)
growth (MCF7 breast): -23.8% (active)
growth (HCT-116 colon): -65% (active)
growth (HCC-2998 colon): 101%
growth (KM12 colon): -68.9% (active)

CNC(=O)c1cc(Oc2cccc3nc(NC(=O)Nc4cc(C(F)(F)F)ccc4Cl)ccc23)ccn1
growth (T-47D breast): 78.1%
growth (BT-549 breast): 85%
growth (MDA-MB-435 melanoma): 74.1%
growth (SW-620 colon): 112%
growth (MCF7 breast): 85%
growth (HCT-116 colon): 60.1%
growth (HCC-2998 colon): 115%
growth (KM12 colon): 96.7%

C=C1C(=O)O[C@H]2[C@H]1CC/C(COC(=O)/C=C\C(=O)NCc1ccc(Cn3c(=O)sn(CCCCC)c3=O)cc1)=C\CC[C@@]1(C)O[C@@H]21
growth (T-47D breast): 71.7%
growth (BT-549 breast): 85.8%
growth (MDA-MB-435 melanoma): 60.6%
growth (SW-620 colon): 19.2%
growth (MCF7 breast): 36.6%
growth (HCT-116 colon): 40.3%
growth (HCC-2998 colon): 100%
growth (KM12 colon): 98.8%

CCCC(CC)(C(=O)Nc1ccc2nc(C)cc(N)c2c1)C(=O)Nc1ccc2nc(C)cc(N)c2c1
growth (T-47D breast): 106%
growth (BT-549 breast): 101%
growth (MDA-MB-435 melanoma): 108%
growth (SW-620 colon): 112%
growth (MCF7 breast): 102%
growth (HCT-116 colon): 85.2%
growth (HCC-2998 colon): 111%
growth (KM12 colon): 109%

COc1ccc2c(c1)c(/C(O)=C1\COC(=O)C1=O)cn2Cc1ccc(F)cc1
growth (T-47D breast): 114%
growth (BT-549 breast): 110%
growth (MDA-MB-435 melanoma): 109%
growth (SW-620 colon): 101%
growth (MCF7 breast): 107%
growth (HCT-116 colon): 104%
growth (HCC-2998 colon): 108%
growth (KM12 colon): 109%

O=C(C1CCCCC1)[C@@H]1[C@]2(C(=O)NC3CCCCC32)[C@@H]2CCCN2[C@@]12C(=O)NC1CCC(Cl)CC12 (stereo partly specified)
growth (T-47D breast): -69% [100 µM] (active)
growth (BT-549 breast): -91.6% [100 µM] (active)
growth (MDA-MB-435 melanoma): -91% [100 µM] (active)
growth (SW-620 colon): -89.6% [100 µM] (active)
growth (MCF7 breast): -51.4% [100 µM] (active)
growth (HCT-116 colon): -91.2% [100 µM] (active)
growth (HCC-2998 colon): -84.8% [100 µM] (active)
growth (KM12 colon): -86% [100 µM] (active)

CNC1=C([N+](=O)[O-])C(c2ccc(OC)cc2)C(C#N)=C(c2cccs2)O1 (stereo unspecified)
growth (T-47D breast): 91.7%
growth (BT-549 breast): 117%
growth (MDA-MB-435 melanoma): 108%
growth (SW-620 colon): 106%
growth (MCF7 breast): 96%
growth (HCT-116 colon): 109%
growth (HCC-2998 colon): 109%
growth (KM12 colon): 103%

Nc1nc(N)c2c(n1)NC(c1cccc(Nc3ccnc4cc(C(F)(F)F)ccc34)c1)CC(c1ccccc1)=N2 (stereo unspecified)
growth (T-47D breast): 83.4%
growth (BT-549 breast): 114%
growth (MDA-MB-435 melanoma): -30.4% (active)
growth (SW-620 colon): 32.4%
growth (MCF7 breast): 16.9%
growth (HCT-116 colon): 21%
growth (HCC-2998 colon): 54.2%
growth (KM12 colon): 33.5%

CN1CCN(Cc2ccc(NC(=O)c3cncc(C#Cc4cnc5ccc(Cl)nn45)c3)cc2C(F)(F)F)CC1
growth (T-47D breast): 10.4%
growth (BT-549 breast): -6.27% (active)
growth (MDA-MB-435 melanoma): -10.4% (active)
growth (SW-620 colon): -2.63% (active)
growth (MCF7 breast): -2.36% (active)
growth (HCT-116 colon): -12.6% (active)
growth (HCC-2998 colon): -24.4% (active)
growth (KM12 colon): -0.151% (active)

O=c1c2ccccc2c(=O)c2c1sc1c(=O)c3ccc(O)cc3c(=O)c12
growth (T-47D breast): -27.5% (active)
growth (BT-549 breast): -92.6% (active)
growth (MDA-MB-435 melanoma): -86.2% (active)
growth (SW-620 colon): -71.1% (active)
growth (MCF7 breast): -52.2% (active)
growth (HCT-116 colon): -29.2% (active)
growth (HCC-2998 colon): -60.5% (active)
growth (KM12 colon): -31.5% (active)

COc1cc2c(cc1OCCCCN1CCN(C(=S)SCCC(C#N)(c3ccccc3)c3ccccc3)CC1)N=C[C@@H]1CCCN1C2=O
growth (T-47D breast): -13.3% (active)
growth (BT-549 breast): -91.8% (active)
growth (MDA-MB-435 melanoma): -17% (active)
growth (SW-620 colon): -95.6% (active)
growth (MCF7 breast): -93.4% (active)
growth (HCT-116 colon): -62.1% (active)
growth (HCC-2998 colon): -72.3% (active)
growth (KM12 colon): -60.9% (active)

COc1cc(/C=C2\CN(S(=O)(=O)c3ccccc3)C/C(=C\c3cc(CN4CCCCC4)c(O)c(OC)c3)C2=O)cc(CN2CCCCC2)c1O
growth (T-47D breast): 89.2%
growth (BT-549 breast): -39.9% (active)
growth (MDA-MB-435 melanoma): -88.6% (active)
growth (SW-620 colon): -74.5% (active)
growth (MCF7 breast): -51.9% (active)
growth (HCT-116 colon): -67.4% (active)
growth (HCC-2998 colon): -68% (active)
growth (KM12 colon): -87.1% (active)
